GPT2 inhibitor: Primary qHTS assay for inhibitors of Glutamate pyruvate transaminase 2 (GPT2). Alanine aminotransferase 2 (Homo sapiens), Q8TD30. Potency, µM (highest dose often 57.7 µM), usual class: inhibitors. 100,000 compounds, 0.25% hits. Recombinant GPT2, coupled pyruvate oxidase/HRP Amplex Red fluorescence; also: nearly all actives have a fitted effect of over 60% in size
Target sequence (Q8TD30 whole entry, looked up): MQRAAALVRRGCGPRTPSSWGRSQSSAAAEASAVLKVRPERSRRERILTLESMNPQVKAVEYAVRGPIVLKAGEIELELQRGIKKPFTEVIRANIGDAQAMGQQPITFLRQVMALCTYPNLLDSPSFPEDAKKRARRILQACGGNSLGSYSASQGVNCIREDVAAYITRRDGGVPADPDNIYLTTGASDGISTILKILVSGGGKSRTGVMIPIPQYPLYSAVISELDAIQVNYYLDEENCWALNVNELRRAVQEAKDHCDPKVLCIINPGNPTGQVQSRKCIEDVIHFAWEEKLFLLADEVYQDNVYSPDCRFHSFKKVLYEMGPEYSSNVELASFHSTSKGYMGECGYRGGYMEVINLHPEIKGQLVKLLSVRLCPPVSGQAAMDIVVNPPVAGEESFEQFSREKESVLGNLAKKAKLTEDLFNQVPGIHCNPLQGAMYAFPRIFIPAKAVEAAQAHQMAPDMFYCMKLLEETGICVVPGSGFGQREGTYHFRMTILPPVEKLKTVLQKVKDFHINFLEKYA
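Fluorescence of coupled pyruvate oxidase/HRP/Amplex Red system (50uM Amplex, 30 min, dark) reports pyruvate formed by GPT2. Enzyme reaction: 10ng/uL GPT2, 2mM L-alanine, 250uM a-KG, 30 min room temperature, pH 7.5; 50uM AOA control.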
Luciferase inh: Firefly luciferase inhibition profiling of diverse chemical library using quantitative high-throughput screening | Luciferin 4-monooxygenase (Photinus pyralis), P08659 | purified P. pyralis luciferase, luminescence, biochemical | Potency, µM (top dose mostly 115 µM), usual class: inhibitors | 76,000 compounds, 2.5% hits | AID 1347043, 2019; also: nearly all actives have a fitted effect of over 65% in size
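Biochemical qHTS: compound (6-point titration) added to 10uM D-luciferin plus 10uM ATP in Tris acetate pH 7.5 buffer with Mg, Tween-20 and BSA, then purified enzyme at 10nM; light output imaged.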
3T3 cytotox: Cytotoxic Profiling in NIH 3T3 Cell Line of Diverse Libraries Using Quantitative High-Throughput Screening. 94,000 compounds, 4.3% hits. Potency, µM (highest dose often 96.7 µM), most hits filed as inhibitors. NIH 3T3 viability, CellTiter-Glo ATP luminescence, 48-72 h. AID 1345082, 2018; also: nearly all actives have a fitted effect of over 55% in size
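Cytotoxicity was measured by CellTiter-Glo ATP luminescence after 48 or 72 h compound exposure at 37 °C. Mouse NIH 3T3 fibroblasts were seeded at 400 cells/well and dosed by 23 nL pin transfer.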
HEK cytotox: Cytotoxic Profiling in HEK 293 Cell Line of Diverse Libraries Using Quantitative High-Throughput Screening; HEK 293 viability, ATP luminescence (CellTiter-Glo), 48-72 h; Potency, µM (top dose mostly 115 µM), actives largely listed as inhibitors; 94,000 compounds, 6.6% hits; also: nearly all actives have a fitted effect of over 60% in size
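ATP-coupled CellTiter-Glo luminescence served as viability read-out, recorded 10 min after reagent addition at room temperature. HEK 293 cells, 250 cells/well, had been incubated with pintool-transferred compound for 48 or 72 hr at 37 degree Celsius.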
hNpr1 antagonist: Natriuretic polypeptide receptor (hNpr1) antagonism - Primary qHTS. 76,000 compounds, 1.6% hits. Potency, µM (series often up to 46.3 µM), hits mostly inhibitors. HEK293 hNpr1 GloSensor cGMP, ANP-stimulated luminescence; calls by dose curve; also: nearly all actives have a fitted effect of over 60% in size
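Compound pre-incubated 30 min at room temperature on GloSensor-loaded HEK293 cells stably carrying hNpr1 and the pGS-40F cGMP biosensor. Stimulation uses hNppA at 0.1 nM final; luminescence is taken at baseline and 20 min post-agonist.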
Hits are given with their value; n = inactive; u = inconclusive; x = no result shown; [ ] = remark or other dose. Rows were chosen to be rich in hits. Some 10% of all compounds tested hit in one or more screens of this group. Unless noted, calls follow the shape of the dose curve; as a rule, active = well fitted curve in the direction sought with a large enough effect; inconclusive = small, poorly fitted or top-dose-only effect, or another doubt; inactive = no such curve, though single readings can be large; an effect the other way counts as inactive or inconclusive.

SMILES | GPT2 inhibitor | Luciferase inh | 3T3 cytotox | HEK cytotox | hNpr1 antagonist
C=CCn1cc2c3c(cccc31)[C@H](CC(C)C)N[C@H](C(=O)NCCN(C)C)C2 | u | n | 35.5µM | 35.5µM | n
COCCn1c(=O)c(C(=O)NC(C)C)nc2cccnc21 | n | x | n | n | x
Cc1c(Cl)cccc1NC(=O)CCn1ccn2nc3c(c2c1=O)CCCC3 | n | n | n | u | n
CN1CCC(N2C[C@@H]3C[C@H]2C(=O)N(Cc2ccc(OC(F)(F)F)cc2)c2ccccc2O3)CC1 | n | n | 39.8µM | u | n
O=C(N[C@H]1CCN2C(=O)c3cc(/C=C/c4ccccc4)ccc3NC(=O)[C@H]12)c1cnccn1 | n | u | n | u | n
COCCCNC(=O)c1nc2sccn2c1-c1cccc(OC)c1 | n | x | n | n | x
O=C(C1CCCN1C(=O)Nc1ccc(Cl)cc1)N1CCC(N2Cc3cccn3C2=O)CC1 (configuration not stated) | n | x | 28µM | u | x
COc1ccc(CC2CCOC3(CCN(C(=O)c4ccco4)CC3)C2)cc1 (configuration not stated) | n | x | u | 50µM | x
O=C(O)c1ccc(NC(=O)[C@H](CC2CCCC2)n2cnc(C(F)(F)F)c2)nc1 | n | x | x | x | x
COCCNC(=O)c1cc(-c2ccc(Cl)cc2)nc2c1cnn2C | n | x | u | u | x
Cc1noc(C)c1-c1cc2c(cc(-c3ccccc3)n2C)c(N2CCOCC2)n1 | n | n | 32µM | 56µM | n
O=C(O)CCC(=O)N[C@H]1CCN2C(=O)c3cc(/C=C/c4ccccc4)ccc3NC(=O)[C@H]12 | n | u | n | n | n
CC(C)c1ccccc1OCC(=O)c1ccc2c(c1)N(CC(=O)N1CCCCC1)C(=O)CO2 | n | n | u | u | n
COC(=O)[C@H]1CN(C(=O)NC(C)C)CCN1C(=O)c1cccnc1 | n | n | n | n | n
CCC(=O)N1CCC2(CC1)CC(N(Cc1ccccc1)C1CC1)CCO2 (configuration not stated) | n | n | n | n | n
Cc1ccc(NC(=O)Cn2c(N3CCOCC3)nc(C)cc2=O)c(Cl)c1 | n | n | n | n | n
COc1ccc(-c2ccccc2NC(=O)C2CCCN(Cc3c(O)cccc3OC)C2)cc1 (configuration not stated) | n | n | u | 20µM | u
O=C(NCC1CCCN(C(=O)c2ccc3[nH]ccc3c2)C1)c1ccc(-c2ccccc2)cc1 (configuration not stated) | n | u | u | 17.8µM | 11.2µM
N#Cc1cc([N+](=O)[O-])c2sc(C(N)=O)[n+]([O-])c2c1 | 13µM | x | x | x | x
Cn1ncc2c(C(=O)NCC#N)cc(-c3ccc(F)cc3)nc21 | x | x | 35µM | u | x
Cc1ncsc1CN1CC[C@H]2C(=O)NCCCCCCN(Cc3ccncc3)[C@@H]2C1 | n | n | n | n | n
COc1ccc(NC(=O)Cn2cccc2-c2nc(-c3ccccc3)no2)cc1OC | n | n | 32µM | 32µM | n
Cn1nc(C(=O)N2CCC3(CC2)N=C(c2cccc(Br)c2)NO3)c2ccccc21 | n | n | u | 44.7µM | n
Cc1ccc(C2NC(=O)N(CC(=O)Nc3ccc(C(F)(F)F)cc3)C3=C2C(=O)OC3)cc1 (configuration not stated) | n | n | 31.6µM | 25.1µM | u
COc1ccc(NC(=O)c2cc(C(C)(C)C)nc3c2cnn3C)cc1 | n | x | u | 63µM | x
SMILES | GPT2 inhibitor | Luciferase inh | 3T3 cytotox | HEK cytotox | hNpr1 antagonist
CC(C)N1C[C@@H](CO)[C@H](c2nc(-c3cccnc3)no2)C1 | n | 20µM | n | u | n
CCc1nc(-c2c3n(c(=O)n(CC(=O)NCCc4ccccc4)c2=O)CCCC3)no1 | n | n | n | n | n
Cc1cccc(C)c1OC1CN(c2cc(C3CC(O)C3)nc(N)n2)C1 (configuration not stated) | n | n | n | 35.5µM | n
COc1cccc(CCNC(=O)c2cc(-c3ccc(C(F)(F)F)cc3)nc3c2cnn3C)c1 | x | x | n | u | x
OCC1CN(C2CCC2)CC12CCN(Cc1cc(F)ccc1F)CC2 (configuration not stated) | n | n | u | 40µM | n
COC(=O)N1CCCC(N2C(=O)c3c(c(C)nn3-c3ccccc3)C2C)C1 (configuration not stated) | x | x | n | u | x
COc1ccccc1Nc1ccnc(N2CCC(NC(=O)c3ccc(Cl)cc3)CC2)n1 | n | x | 32µM | 35µM | x
O=C(c1ccc2ccccc2n1)N1CCC(Cc2ccc(CN3CCOCC3)cc2)CC1 | n | x | u | 35µM | x
Cn1cc(-c2cccc(OC(F)(F)F)c2)c2nc(CN3CCNC(=O)C3)cn2c1=O | n | n | 100µM | n | n
Cn1cc(-c2ccc3c(n2)CN(Cc2ccc(F)cc2)C(=O)CO3)cn1 | n | n | u | u | n
Cc1nn2c(c1-c1ccccc1N1CCCC1)N(C(=O)C(C)C)CCC2 | n | n | u | 35.5µM | n
O=C(NC1CCCCCC1)C1CCN(C(=O)c2ncn3c2COC(c2ccc(F)cc2)C3)CC1 (configuration not stated) | n | n | n | n | n
Cc1cccc(C(=O)NC2CCCN(Cc3ccc(-c4cc(C)cc(C)c4)cc3)C2)c1 (configuration not stated) | n | x | u | 40µM | x
O=C(NCc1ccco1)C1COC2(CCN(C(=O)c3ccco3)CC2)N1C(=O)c1ccc(F)cc1 (configuration not stated) | n | n | n | u | n
CC(C)C(=O)N1CCC(COc2ccc3c(cnn3CC[S+](C)(=O)[O-])c2)CC1 | n | u | u | u | n
Cc1cccc(CN2CCc3ncc(C(=O)NCCC(C)C)n3CC2)c1 | n | n | u | 40µM | n
Cc1nc2ccc(C(=O)N[C@@H]3COCC[C@@H]3OCc3cscn3)cc2o1 | n | n | n | n | n
O=C(NCc1cccs1)C1CCN(c2nccc(Nc3ccccc3Cl)n2)CC1 | n | x | u | 45µM | x
CSc1ccc(-c2ccc3c(c2)C(=O)N2CC[C@H](NC(=O)c4cccs4)C[C@H]2C(=O)N3)cc1 | n | n | n | u | n
O=C(NCc1cccs1)C1CCCN(Cc2cccc(-c3ccsc3)c2)C1 (configuration not stated) | n | x | u | 39.8µM | x
COc1ccccc1Nc1ccnc(N2CCN(C(=O)c3ccccc3F)CC2)n1 | n | x | u | 45µM | x
CSc1cccc(NC(=O)Nc2cccc(-c3ccc(N4CCCC4)nn3)c2)c1 | n | 1.8µM | u | u | n
COc1ccc(CNC(=O)N2CCC(c3noc(-c4cccnc4)n3)C2)cc1 (configuration not stated) | n | n | n | n | n

Bioassay records: PubChem, National Center for Advancing Translational Sciences (NCATS)
